# Compounds with a hit are over-represented: about 6% of the library has one in this group of screens.
# BCR signal inh: blocks chronic active B-cell receptor signaling; AID 493014; Potency, µM (highest dose often 46.1 µM), without a hit: at the top dose activity change, negative = inhibition, usual class: inhibitors; ABC-DLBCL IkBa-CBG/CBR reporter, luminescence ratio, 4 h; 340,000 tested, 0.05% active; active means well fitted inhibition curve with a large enough effect in the signal ratio, with a control signal flat, not every such curve was filed as active; inconclusive means small, poorly fitted or top-dose-only effect, or effect the other way, or a change in a side signal; the % refers to the signal ratio;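 further: potency means the concentration at half of the fitted maximal effect; plate controls were basal doxycycline-induced cells for no effect and cells given 10 µM MG132 for full effect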
#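 Doxycycline induced both beetle luciferases in TMD8 lymphoma cells; IKK-driven degradation limits the IkappaBalpha-fused green signal, while red luminescence normalises for cell number and nonspecific effects. Compounds tested up to 46 uM, 4 hrs.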
# DRD3 agonist: activates the human D3 dopamine receptor; AID 652048; P35462; 410,000 tested, 0.58% active; max activation, %; D3R DiscoveRx beta-arrestin cells, luminescence, 90 min; in the data active means max activation above about 30%; further: 0% is about no effect
#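 Cells at 1500/well, incubated overnight, then treated with pinned compounds (dopamine as control) for 90 min at 37 degrees C. DiscoveRx reagent added for 30 - 60 minutes at room temperature; luminescence read.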
# D1 antag: antagonists of human D1 dopamine receptor; P21728; HEK293 TREx D1 cells, calcium flux, dopamine EC80; active compounds read low; activity change, negative = inhibition, % at 10 µM; 360,000 tested, 3.2% active; AID 504652; in the data active means activity change below about -30%; further: on the % scale 0 is the no-effect control and ±100 the full control effect
# Target sequence (P21728 whole entry, looked up): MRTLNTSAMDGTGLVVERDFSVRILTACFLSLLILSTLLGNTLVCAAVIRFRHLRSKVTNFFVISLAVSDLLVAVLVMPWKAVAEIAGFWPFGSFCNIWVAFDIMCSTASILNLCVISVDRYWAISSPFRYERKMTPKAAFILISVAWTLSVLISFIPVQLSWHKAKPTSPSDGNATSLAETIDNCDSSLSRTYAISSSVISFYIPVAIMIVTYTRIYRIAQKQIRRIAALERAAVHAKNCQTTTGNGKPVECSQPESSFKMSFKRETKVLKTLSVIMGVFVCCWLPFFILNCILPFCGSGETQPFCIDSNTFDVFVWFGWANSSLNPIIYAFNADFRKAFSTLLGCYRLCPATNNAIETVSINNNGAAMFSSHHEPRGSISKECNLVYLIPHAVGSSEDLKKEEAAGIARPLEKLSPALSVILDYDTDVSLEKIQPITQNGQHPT
#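 HEK293 T-REx cells expressing inducible, force-coupled D1 receptor; no-wash Ca dye, 30–90 min RT. Cmpd → 180 s read at 1 Hz → EC80 DA → 180 s read.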
# D1 potentiator: enhances dopamine response at the human D1 receptor; potentiation, % at 10 µM; 360,000 tested, 0.036% active; HEK293 TREx D1 cells, calcium flux, dopamine EC20 potentiation; AID 504651; in the data active means potentiation above about 30%; further: 0% is about no effect
# DRD3 antagonist: antagonists of human D3 dopamine receptor; P35462; max response, negative = inhibition, %; D3R cells, DiscoveRx beta-arrestin luminescence, antagonist mode; active compounds read low; AID 652054; 360,000 tested, 2.5% active; in the data active means max response below about -50%; inconclusive means no clear call, values can overlap the other calls; further: on the % scale 0 is the no-effect control and ±100 the full control effect
#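 Cells expressing the human receptor were seeded at 1500 cells/well, incubated overnight at 37 degrees C in 5% CO2, then exposed to library compounds with dopamine controls for 90 minutes at 37 degrees C before luminescent detection.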
# D1 ag: human D1 receptor agonism; activation, % at 2 µM; 360,000 tested, 1% active; HEK293 T-REx D1 cells, calcium flux, agonist mode; P21728; in the data active means activation above about 30%; further: 0% is about no effect
#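 Tetracycline-induced HEK293 TREx D1 cells, force-coupled to calcium signalling, were dye-loaded with a no-wash calcium kit. Compound was pin-added after a 10 s baseline. Fluorescence was read kinetically at 1 cycle/s for 180 s, with calcium rises flagged as agonism.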
# Active calls of the source: *; ? = inconclusive; . = no result given.
SMILES,BCR signal inh,DRD3 agonist,D1 antag,D1 potentiator,DRD3 antagonist,D1 ag
O=C(NC(c1ccc(-c2ccccc2)cc1)c1cnccn1)C1CCN(Cc2ccc(Oc3ccccc3)cc2)CC1 (stereo not given),.,-20,.,.,-54*,.
CC[n+]1ccc(/C=C/c2c[nH]c3ccccc23)cc1,0%,0,10,-2,0,64*
Cc1ccsc1CCN1C(=O)N(c2ccccc2)C(=O)C1CC(=O)Nc1ccc(Cl)cc1 (stereo not given),.,-2,-36*,-5,.,9
CN1C(=O)C2CN(CCc3ccccc3)CNC2N(C)C1=O (stereo not given),-1%,11,-35*,-12,-21,3
Cc1cccc(C)c1OCC(=O)N[C@@H](Cc1ccccc1)[C@@H](O)C[C@H](Cc1ccccc1)NC(=O)[C@H](C(C)C)N1CCCNC1=O,.,2,.,.,.,.
COc1ccccc1NC(=O)Cn1c(=O)n(-c2ccc(C)cc2)c(=O)c2ccc(C(=O)NCc3ccco3)cc21,.,4,4,0,.,5
Fc1ccc(CN2CC[C@H]3C=CCc4cccc(c43)C2)cc1,0%,-60,-9,-5,-53*,0
COc1ccc(N2CCN(c3csc4ccc(Cl)cc4c3=O)CC2)cc1,.,2,10,0,.,43*
O=C(N/N=C/c1sc(=O)[nH]c1-[n+]1ccccc1)c1ccccc1[O-],?,-2,1,1,-5,-1
CC(C)(C)OC(=O)N[C@@H](Cc1ccccc1)c1nnc(S(=O)(=O)Cc2ccccc2)o1,?,.,-48*,-12,.,5
CC(=O)NCCNc1nc2c(-c3cccc(C)c3)nnn2c2ccc(Cl)cc12,.,-5,18,-4,.,3
COc1ccc(C)cc1NC(=O)NC1CC(=O)N(c2ccc3c(c2)OCCO3)C1 (stereo not given),.,0,.,.,0,.
CCOC(=O)c1ccc(Nc2nc3nonc3nc2Nc2cccc(C)c2C)cc1,.,10,-39*,-3,.,24
O=C(NCc1cccnc1)c1cc(C2CCCN(S(=O)(=O)c3ccccc3)C2)on1 (stereo not given),.,2,.,.,58,.
CN(Cc1ccccc1)C(=O)COC(=O)c1ccccc1NS(=O)(=O)c1cccc(N)c1,-4%,-1,-32*,-6,5,6
COc1ccccc1CNC(=O)CCS(=O)(=O)Cc1ccc(C)cc1,-3%,-5,0,-8,-7,1
Cc1ccc(S(=O)(=O)Nc2ccc3c(c2)nc2n3CCN(Cc3ccccc3)C2)cc1,-5%,-26,4,3,-51*,5
CC1(c2ccc(OC(F)F)cc2)NC(=O)N(CC(=O)Nc2ccc3c(c2)OCO3)C1=O (stereo not given),-10%,-9,-60*,-9,12,66*
CCOC(=O)c1ccc(/C=C2/C=C(c3ccccc3)N(c3ccc(Cl)c(C(=O)O)c3)C2=O)cc1,0%,3,4,-1,?,103*
O=C(c1ccc2c(c1)CCCC2)N1CCN(c2nc3ccc(F)cc3s2)CC1,16%,-8,.,-2,.,-2
COc1cc(N2CCCC2)c(OC)cc1/C=C(/C#N)c1ccc(Br)cc1,15%,-2,-15,-4,?,39*
Cc1ccc(CN2C(=O)CSC2c2ccc(F)cc2)cc1 (stereo not given),?,-1,-39*,4,-1,6
Cc1cc2nc(-c3ccc(Cl)cc3)c(CC3CCCCC3)n2c(C)c1Br,.,5,.,.,35,.
COc1ccc(OC)c(/C=C(\C#N)c2nc(-c3ccc(F)cc3)cs2)c1,-13%,9,15,-5,.,42*
O=S(=O)(c1cccc(F)c1)N1CCN(S(=O)(=O)c2ccc3c(c2)OCCO3)CC1,.,.,-8,5,.,1
CCOC(=O)C1=CC[C@]2(C)c3c(c4ccccc4n3C)C(=O)C1N2C,-5%,-5,-45*,-8,4,2
O=C(NCCN1CCOCC1)c1ccc(-c2ccccc2)cc1,6%,-4,-36*,5,-16,4
CCC(NC(=O)Nc1cccc(C)c1)c1c(-n2cccc2)sc2c1CCN(C)C2 (stereo not given),.,-12,-3,-3,.,5

# Screening results: PubChem BioAssay, National Center for Advancing Translational Sciences (NCATS)
